Compound activity as filed in PubChem BioAssay.
ADAM10 inh – inhibitors of human ADAM10. O14672. recombinant ADAM10, EDANS/DABCYL FRET peptide cleavage, 3 h. inhibition, % at 7 µM. hit rate 0.62% among 370,000. AID 720582;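 active = inhibition above a per-campaign cutoff equal to the mean of compounds falling between control-based bounds plus 3 SD, cut at about 20% in these data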
ADAM17 inh – inhibits human ADAM17 | P78536 | recombinant ADAM17, EDANS/DABCYL FRET peptide cleavage | inhibition, % at 6.95 µM | hit rate 0.83% among 370,000;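 active = inhibition above the mean of compounds lying between control limits plus 3 SD, set per campaign, cut at about 8.5% in these data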
HGIII-sPLA2 inh – Blocks human group III sPLA2 activity; QFRET BODIPY PC-A2 liposome hydrolysis, fluorescence; AID 743126; hit rate 0.56% among 370,000; inhibition, % at 12.2 µM; Q9NZ20;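 active = inhibition above mean plus 3 SD of compounds lying within the high and low control bounds, cut at about 19% in these data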
proKLK7 act – activates the human kallikrein-7 zymogen; P49862; purified proKLK7, EDANS-DABCYL substrate fluorescence; 100% is mature enzyme control, 0% vehicle; activation, % at 7 µM; hit rate 0.9% among 370,000; AID 652039;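 active = activation above the mean of all tested compounds plus 3 SD, computed per campaign excluding outliers beyond control limits, cut at about 13% in these data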
NRP1-CendR mod – alters CendR peptide binding to human NRP-1 | O14786 | FAM-RPARPAR peptide binding to NRP-1, fluorescence polarization | inhibition, % at 25 µM | hit rate 0.85% among 360,000 | AID 602438;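 active = inhibition or corrected inhibition above about 18%, plus a signal ratio from 0.5 to 1.5, limit read from the data, passing the limit was not always enough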
Target sequence (O14786 whole entry, looked up): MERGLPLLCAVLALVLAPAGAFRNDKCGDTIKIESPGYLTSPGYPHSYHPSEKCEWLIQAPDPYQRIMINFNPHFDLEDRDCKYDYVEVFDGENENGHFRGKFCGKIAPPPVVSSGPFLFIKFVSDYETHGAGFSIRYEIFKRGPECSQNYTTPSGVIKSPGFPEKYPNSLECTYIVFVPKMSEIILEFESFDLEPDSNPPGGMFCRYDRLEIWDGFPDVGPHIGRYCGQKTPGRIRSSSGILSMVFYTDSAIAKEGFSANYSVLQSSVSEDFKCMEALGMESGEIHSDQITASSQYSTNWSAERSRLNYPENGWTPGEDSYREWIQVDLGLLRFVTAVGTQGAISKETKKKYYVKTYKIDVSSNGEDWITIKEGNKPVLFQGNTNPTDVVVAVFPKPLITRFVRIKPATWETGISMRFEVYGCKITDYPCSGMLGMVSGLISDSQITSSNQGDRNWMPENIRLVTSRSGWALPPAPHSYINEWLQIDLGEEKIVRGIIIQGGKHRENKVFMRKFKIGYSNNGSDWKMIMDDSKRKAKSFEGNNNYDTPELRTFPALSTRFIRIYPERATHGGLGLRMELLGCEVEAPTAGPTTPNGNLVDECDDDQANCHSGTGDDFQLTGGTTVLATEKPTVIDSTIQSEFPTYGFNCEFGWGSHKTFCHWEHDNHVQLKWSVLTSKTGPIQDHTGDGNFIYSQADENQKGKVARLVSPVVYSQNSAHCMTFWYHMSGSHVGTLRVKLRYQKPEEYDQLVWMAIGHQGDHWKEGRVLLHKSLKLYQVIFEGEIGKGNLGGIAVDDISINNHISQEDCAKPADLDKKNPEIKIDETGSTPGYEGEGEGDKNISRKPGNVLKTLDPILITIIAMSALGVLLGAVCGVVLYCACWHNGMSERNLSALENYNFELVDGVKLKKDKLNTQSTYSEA
proKLK7 act conf – proKLK7 activation, confirmation | AID 686949 | hit rate 68% among 3,200 | shares compounds with proKLK7 act | activation, % at 7 µM | purified proKLK7, EDANS-DABCYL substrate fluorescence; scaled: vehicle 0, mature enzyme 100;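 active = activation, as change over the incubation, above the mean of all tested compounds plus 3 SD, cut at about 13% in these data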
EDANS-DABCYL int – counter-screen for kallikrein-7 activators: EDANS-DABCYL optical interference; activation, % at 7 µM; AID 686952; EDANS-DABCYL substrate fluorescence interference, no enzyme, 4 h; solvent 0%, active enzyme control 100%; hit rate 80% among 3,200; shares compounds with proKLK7 act;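 active = activation above the all-compound mean plus 3 SD, ignoring values outside control-based bounds, cut at about 4.8% in these data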;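 note: value is the 4 h activation minus the activation read at time zero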
EDANS interf – counter-screen for kallikrein-7 activators: EDANS-DABCYL interference, dose response; EDANS-DABCYL peptide fluorescence interference, no enzyme; hit rate 20% among 250; EC50, µM; shares compounds with proKLK7 act;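 active = compounds that raise the fluorescence signal in this interference counterscreen, with EC50 at or below 10 µM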;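 note: intact quenched peptide substrate alone read at 355 nm excitation and 520 nm emission; signal is fluorescence gain from T0 to T4 after four hours at room temperature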
A number is an active result; i = inactive; nt = no result shown. Only some compounds are listed: those with a hit (about 3.4% of all), similar ones and a draw of the others.

SMILES	ADAM10 inh	ADAM17 inh	HGIII-sPLA2 inh	proKLK7 act	NRP1-CendR mod	proKLK7 act conf	EDANS-DABCYL int	others
C=CCNC(=S)NNC(=O)c1cc(O)ccc1O	i	i	i	i	i	nt	nt
COCCn1c(-c2cccs2)nc2nc3ccccc3nc21	i	i	i	37.7	i	68.5	73.0
COc1ccc(NC(=S)NC(NC(C)=O)C(Cl)(Cl)Cl)c([N+](=O)[O-])c1 (stereo unspecified)	i	i	i	i	i	nt	nt
Cc1ccc2nc(CN(C)C(=O)[C@@H](Cc3ccccc3)NC(=O)[C@H]3O[C@@H](n4cnc(C(N)=O)n4)[C@H](O)[C@@H]3O)[nH]c2c1	i	i	i	i	nt	nt	nt
O=C(COc1ccc(/C=N/NC(=O)c2ccncc2)cc1)Nc1ccccc1	i	i	i	27	i	i	i
CCOC(=O)c1c(-c2ccccc2)oc2ccc(OCC(=O)O)cc12	i	i	i	25.2	i	25.3	25.4
COC(=O)C1CN(Cc2ccc(C)cc2)CCS(=O)(=O)N1Cc1cn(Cc2ccc(C)cc2)nn1 (stereo unspecified)	i	i	i	i	nt	nt	nt
CCc1cc(=O)oc2c3c(cc(OCC(=O)N[C@H](C(=O)O)[C@H](C)CC)c12)OC(C)(C)CC3	i	i	i	47.9	i	48.6	49.2
CCN(CC)CCN1C(=O)c2ccccc2NC1c1cccc(F)c1 (stereo unspecified)	i	i	i	72	i	35	33
COc1ccc(C(=O)C2(C(=O)Nc3cc(C)cc(C)c3)CC(c3ccccn3)=NO2)cc1 (stereo unspecified)	i	i	i	i	nt	nt	nt
CC1OC2(C)OC(=N)C1(C#N)C(C#N)(C#N)C2c1ccccc1 (stereo unspecified)	i	i	i	i	i	nt	nt
COC(=O)C1CN(Cc2cn(Cc3ccc(Cl)cc3)nn2)CCS(=O)(=O)N1Cc1ccc(F)cc1 (stereo unspecified)	i	i	i	i	nt	nt	nt
COc1ccc(NC(=S)NCCN2CCOCC2)cc1	i	i	i	i	i	nt	nt
O=c1[nH]c(=O)c2nc(-c3ccc(Cl)cc3)cnc2[nH]1	i	i	i	56.8	i	69.8	69.4
COc1ccc2c(C)cc(=O)oc2c1OCC(O)CN1CCOCC1 (stereo unspecified)	i	i	i	15	i	i	10
CC(C)(C)CC(=O)Nc1ccc(-c2cn3cccnc3n2)cc1	i	i	i	74.0	i	66.1	64.6
CCOC(=O)c1c(N)nn(C(=O)CC)c1-c1ccccc1	i	i	i	i	i	nt	nt
CCc1cc2c(CN3CCN(C)CC3)cc(=O)oc2cc1O	i	i	i	78	i	68	75
COc1cc(C(O)c2nc(-c3ccc(F)c(Cl)c3)cs2)ccc1F (stereo unspecified)	i	i	i	i	i	nt	nt
CNc1cnc(-c2ccc(F)c(F)c2F)cn1	i	i	i	13	i	13	13
C[C@H]1[C@@H](NC(=O)c2ccc(C(F)(F)F)cc2)CC[C@@]23CCCN2C(=O)CCC[C@@H]13	i	i	i	nt	nt	nt	nt
CCCCC1OC2(C)OC(=N)C1(C#N)C(C#N)(C#N)C2c1ccccc1 (stereo unspecified)	i	i	i	14.0	i	46.9	49.9
Cc1ccc(S(=O)(=O)NN2C(=O)c3ccccc3NC2c2ccco2)cc1 (stereo unspecified)	i	i	i	i	i	nt	nt
O=C(C[C@H]1C[C@H](C(=O)N2CCOCC2)[C@@]2(CCC3CCCC3)c3[nH]c4cc(-c5ccco5)ccc4c3CCN2C1=O)NCCN1CCOCC1	i	i	i	91.0	i	90.2	100.7
CC1(c2nnnn2-c2ccc3c(c2)OCCO3)CSCC(=O)N1CCc1c[nH]c2ccccc12 (stereo unspecified)	i	i	i	i	nt	nt	nt
CN(C)CCCNC(=O)C[C@H]1C[C@H](C(=O)N2CCOCC2)[C@@]2(CCC3CCCC3)c3[nH]c4cc(-c5ccco5)ccc4c3CCN2C1=O	i	i	i	68.2	i	51.4	51.1
CN1C(=O)SC(Nc2cccc3ccccc23)C1=O (stereo unspecified)	i	i	i	74	i	88	85
C[C@H]1[C@@H](NC(=O)C2CCOC2)CC[C@@]23CCCN2C(=O)CCC[C@@H]13 (stereo partly specified)	i	i	i	nt	nt	nt	nt
COc1ccc(C2c3[nH]c4ccccc4c3CCN2CCCn2cccn2)c(C)c1C (stereo unspecified)	i	i	i	27	i	19	20
